PubChem BioAssay AID1159580 (chemical genetic matrix, 2015)
In all, about 5,500 compounds went through this assay and about 2,000 (36%) were called active. Inconclusive results (about 18%) are left out. This is one part of the list. A number with no mark means an inactive call. Cut-off read from the data, not from the text of the source: active = normalized growth mostly below about 0.91 (no sharp cut-off); inconclusive = no clear call, values can overlap the other calls; inactive = mostly above about 0.92.

Assay: chemical genetic growth profiling, strain panel (AID 1159580);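 note: tested at 20 µM; growth read once vehicle control cultures reached saturation at 30 °C; 1 = growth at the plate median or of vehicle wells; lower values mean less growth of the strain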
Conditions: growth OD

COc1ccc2c(c1)OCC(Cc1ccc(OC)c(O)c1)C2=O (stereo not drawn)
normalized growth (S. cerevisiae deletion strains, locus YJR043C, strain POL32, hits give low values): 0.998 | normalized growth (S. cerevisiae deletion strains, locus YJR066W, strain TOR1, hits give low values): 0.904 | normalized growth (S. cerevisiae deletion strains, locus YKL009W, strain mrt4, hits give low values): 0.94 | normalized growth (S. cerevisiae deletion strains, locus YKL068W, hits give low values): 0.97 | normalized growth (S. cerevisiae deletion strains, locus YKL085W, strain MDH1 (second series), hits give low values): 0.969 | normalized growth (S. cerevisiae deletion strains, locus YKL085W, strain MDH1, hits give low values): 0.969 | normalized growth (S. cerevisiae deletion strains, locus YKL160W, strain elf1, hits give low values): 0.925 | normalized growth (S. cerevisiae deletion strains, locus YKL190W, strain CNB1, hits give low values): 0.984 | normalized growth (S. cerevisiae deletion strains, locus YKR001C, strain vps1, hits give low values): 0.964 | normalized growth (S. cerevisiae deletion strains, locus YKR026C, strain gcn3, hits give low values): 0.966 | normalized growth (S. cerevisiae deletion strains, locus YKR091W, strain srl3, hits give low values): 0.962 | normalized growth (S. cerevisiae deletion strains, locus YLL001W, strain dnm1, hits give low values): 0.931 | normalized growth (S. cerevisiae deletion strains, locus YLL026W, hits give low values): 0.957 | normalized growth (S. cerevisiae deletion strains, locus YLL041C, strain sdh2, hits give low values): 0.955 | normalized growth (S. cerevisiae deletion strains, locus YLR027C, strain aat2, hits give low values): 0.933 | normalized growth (S. cerevisiae deletion strains, locus YLR039C, strain RIC1, hits give low values): 1.02 | normalized growth (S. cerevisiae deletion strains, locus YLR058C, strain SHM2, hits give low values): 0.958 | normalized growth (S. cerevisiae deletion strains, locus YLR102C, strain apc9, hits give low values): 0.955 | normalized growth (S. cerevisiae deletion strains, locus YLR113W, strain HOG1, hits give low values): 0.917 | normalized growth (S. cerevisiae deletion strains, locus YLR221C, strain rsa3, hits give low values): 0.923 | normalized growth (S. cerevisiae deletion strains, locus YLR258W, strain gsy2, hits give low values): 0.91 (active) | normalized growth (S. cerevisiae deletion strains, locus YLR262C, strain YPT6 (second series), hits give low values): 0.985 | normalized growth (S. cerevisiae deletion strains, locus YLR262C, strain YPT6, hits give low values): 0.986 | normalized growth (S. cerevisiae deletion strains, locus YLR268W, strain sec22, hits give low values): 0.976 | normalized growth (S. cerevisiae deletion strains, locus YLR320W, strain mms22, hits give low values): 0.835 (active) | normalized growth (S. cerevisiae deletion strains, locus YLR330W, strain CHS5, hits give low values): 0.952 | normalized growth (S. cerevisiae deletion strains, locus YLR342W, strain FKS1 (second series), hits give low values): 0.955 | normalized growth (S. cerevisiae deletion strains, locus YLR342W, strain FKS1, hits give low values): 0.922 | normalized growth (S. cerevisiae deletion strains, locus YLR357W, strain rsc2, hits give low values): 0.998 | normalized growth (S. cerevisiae deletion strains, locus YLR370C, strain arc18, hits give low values): 0.97 | normalized growth (S. cerevisiae deletion strains, locus YLR371W, strain rom2, hits give low values): 0.975 | normalized growth (S. cerevisiae deletion strains, locus YLR384C, strain iki3, hits give low values): 0.948 | normalized growth (S. cerevisiae deletion strains, locus YLR418C, strain cdc73, hits give low values): 0.81 (active) | normalized growth (S. cerevisiae deletion strains, locus YML016C, strain PPZ1, hits give low values): 0.967 | normalized growth (S. cerevisiae deletion strains, locus YML032C, strain rad52, hits give low values): 0.949 | normalized growth (S. cerevisiae deletion strains, locus YML120C, strain ndi1, hits give low values): 0.938 | normalized growth (S. cerevisiae deletion strains, locus YML124C, strain tub3, hits give low values): 0.954 | normalized growth (S. cerevisiae deletion strains, locus YMR058W, strain fet3, hits give low values): 0.948 | normalized growth (S. cerevisiae deletion strains, locus YMR078C, strain ctf18, hits give low values): 0.95 | normalized growth (S. cerevisiae deletion strains, locus YMR125W, strain sto1, hits give low values): 1.01 | normalized growth (S. cerevisiae deletion strains, locus YMR129W, hits give low values): 0.948 | normalized growth (S. cerevisiae deletion strains, locus YMR205C, strain PFK2, hits give low values): 0.833 (active) | normalized growth (S. cerevisiae deletion strains, locus YMR223W, strain ubp8, hits give low values): 0.933 | normalized growth (S. cerevisiae deletion strains, locus YMR231W, strain pep5, hits give low values): 0.967 | normalized growth (S. cerevisiae deletion strains, locus YMR307W, strain GAS1, hits give low values): 0.97 | normalized growth (S. cerevisiae deletion strains, locus YNL067W, strain RPL9B, hits give low values): 0.944 | normalized growth (S. cerevisiae deletion strains, locus YNL071W, strain lat1, hits give low values): 0.681 (active) | normalized growth (S. cerevisiae deletion strains, locus YNL183C, strain NPR1, hits give low values): 0.933 | normalized growth (S. cerevisiae deletion strains, locus YNL209W, strain ssb2, hits give low values): 0.978 | normalized growth (S. cerevisiae deletion strains, locus YNL233W, strain BNI4, hits give low values): 0.905 | normalized growth (S. cerevisiae deletion strains, locus YNL248C, strain rpa49, hits give low values): 0.919 | normalized growth (S. cerevisiae deletion strains, locus YNL250W, strain rad50, hits give low values): 0.94 | normalized growth (S. cerevisiae deletion strains, locus YNL271C, strain bni1, hits give low values): 0.952 | normalized growth (S. cerevisiae deletion strains, locus YNL298W, strain CLA4, hits give low values): 0.959 | normalized growth (S. cerevisiae deletion strains, locus YNL307C, strain MCK1, hits give low values): 0.824 (active) | normalized growth (S. cerevisiae deletion strains, locus YNL322C, strain KRE1 (second series), hits give low values): 0.949 | normalized growth (S. cerevisiae deletion strains, locus YNR049C, strain mso1, hits give low values): 0.967 | normalized growth (S. cerevisiae deletion strains, locus YNR052C, strain pop2, hits give low values): 0.937 | normalized growth (S. cerevisiae deletion strains, locus YOL012C, strain htz1): 1.16 | normalized growth (S. cerevisiae deletion strains, locus YOL147C, strain pex11, hits give low values): 0.964 | normalized growth (S. cerevisiae deletion strains, locus YOR001W, strain rrp6, hits give low values): 0.898 | normalized growth (S. cerevisiae deletion strains, locus YOR061W, strain CKA2, hits give low values): 0.963 | normalized growth (S. cerevisiae deletion strains, locus YOR069W, strain VPS5, hits give low values): 0.96 | normalized growth (S. cerevisiae deletion strains, locus YOR070C, strain gyp1, hits give low values): 0.968 | normalized growth (S. cerevisiae deletion strains, locus YOR080W, strain dia2, hits give low values): 0.979 | normalized growth (S. cerevisiae deletion strains, locus YOR083W, strain WHI5, hits give low values): 0.911 | normalized growth (S. cerevisiae deletion strains, locus YOR106W, strain vam3, hits give low values): 0.886 | normalized growth (S. cerevisiae deletion strains, locus YOR136W, strain idh2, hits give low values): 0.962 | normalized growth (S. cerevisiae deletion strains, locus YOR144C, strain elg1, hits give low values): 0.95 | normalized growth (S. cerevisiae deletion strains, locus YOR184W, strain ser1, hits give low values): 0.906 | normalized growth (S. cerevisiae deletion strains, locus YOR231W, strain MKK1, hits give low values): 0.998 | normalized growth (S. cerevisiae deletion strains, locus YOR265W, strain rbl2, hits give low values): 0.962 | normalized growth (S. cerevisiae deletion strains, locus YOR270C, strain vph1, hits give low values): 0.823 | normalized growth (S. cerevisiae deletion strains, locus YOR290C, strain snf2, hits give low values): 0.897 | normalized growth (S. cerevisiae deletion strains, locus YOR316C, strain cot1, hits give low values): 0.959 | normalized growth (S. cerevisiae deletion strains, locus YPL051W, strain arl3, hits give low values): 0.939 | normalized growth (S. cerevisiae deletion strains, locus YPL055C, strain LGE1, hits give low values): 0.96 | normalized growth (S. cerevisiae deletion strains, locus YPL078C, strain atp4, hits give low values): 0.914 | normalized growth (S. cerevisiae deletion strains, locus YPL106C, strain sse1, hits give low values): 0.972 | normalized growth (S. cerevisiae deletion strains, locus YPL240C, strain hsp82, hits give low values): 0.946 | normalized growth (S. cerevisiae deletion strains, locus YPL241C, strain CIN2, hits give low values): 0.973 | normalized growth (S. cerevisiae deletion strains, locus YPL256C, strain CLN2, hits give low values): 1.01 | normalized growth (S. cerevisiae deletion strains, locus YPR119W, strain clb2, hits give low values): 0.95 | normalized growth (S. cerevisiae deletion strains, locus YPR141C, strain kar3, hits give low values): 0.971 | normalized growth (S. cerevisiae deletion strains, locus YPR163C, strain tif3, hits give low values): 0.842 (active) | normalized growth (S. cerevisiae deletion strains, locus YPR167C, strain met16, hits give low values): 0.89 (active) | normalized growth (S. cerevisiae deletion strains, strain wtn01, hits give low values): 0.95 | normalized growth (S. cerevisiae strains, strain wild type, hits give low values): 0.973
